About 14,000 (4.5%) of roughly 310,000 compounds showed an effect of 50% or more. The effect is printed as a negative number. The entries come from a sample that favours strong results as a whole.
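Also: peak tail current of the secondary pulse compared with the same well before compound.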

Chain of human ether-à-go-go-related gene (hERG) potassium channel (Q12809 whole entry, looked up): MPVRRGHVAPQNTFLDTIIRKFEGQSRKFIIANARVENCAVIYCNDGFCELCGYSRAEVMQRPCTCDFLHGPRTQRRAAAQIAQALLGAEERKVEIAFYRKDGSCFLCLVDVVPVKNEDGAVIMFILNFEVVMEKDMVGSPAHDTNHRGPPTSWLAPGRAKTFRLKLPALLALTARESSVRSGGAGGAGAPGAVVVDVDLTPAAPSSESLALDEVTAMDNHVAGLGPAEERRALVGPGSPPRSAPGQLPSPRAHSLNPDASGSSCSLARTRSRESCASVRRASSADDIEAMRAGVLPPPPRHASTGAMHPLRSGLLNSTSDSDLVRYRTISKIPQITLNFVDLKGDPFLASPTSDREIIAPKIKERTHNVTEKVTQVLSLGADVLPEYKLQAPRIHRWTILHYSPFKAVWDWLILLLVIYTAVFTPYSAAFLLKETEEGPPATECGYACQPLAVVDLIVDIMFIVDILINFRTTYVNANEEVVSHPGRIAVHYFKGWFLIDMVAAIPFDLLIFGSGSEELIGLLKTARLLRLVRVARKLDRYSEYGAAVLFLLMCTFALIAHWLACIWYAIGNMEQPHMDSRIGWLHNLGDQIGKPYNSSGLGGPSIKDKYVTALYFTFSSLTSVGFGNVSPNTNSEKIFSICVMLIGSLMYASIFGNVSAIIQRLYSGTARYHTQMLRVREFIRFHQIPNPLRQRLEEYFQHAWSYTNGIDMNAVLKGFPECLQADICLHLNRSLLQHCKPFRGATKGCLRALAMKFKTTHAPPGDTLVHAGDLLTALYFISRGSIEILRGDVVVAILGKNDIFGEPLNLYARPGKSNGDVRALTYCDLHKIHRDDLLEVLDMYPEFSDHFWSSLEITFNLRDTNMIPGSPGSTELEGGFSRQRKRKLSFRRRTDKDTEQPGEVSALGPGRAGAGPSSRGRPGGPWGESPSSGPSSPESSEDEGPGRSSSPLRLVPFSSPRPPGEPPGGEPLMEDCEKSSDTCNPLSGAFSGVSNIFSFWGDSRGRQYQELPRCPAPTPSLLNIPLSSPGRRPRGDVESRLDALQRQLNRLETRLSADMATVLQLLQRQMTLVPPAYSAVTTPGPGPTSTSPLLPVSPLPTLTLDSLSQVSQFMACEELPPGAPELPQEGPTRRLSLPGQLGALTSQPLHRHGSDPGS

This experiment has as its target human ether-à-go-go-related gene (hERG) potassium channel (human, UniProt Q12809). Briefly: primary screen, population patch clamp on CHO cells stably expressing hERG; higher = less effect of the substance.
Turning to `O=C(NCCS(=O)(=O)N1CCN(c2ccccc2F)CC1)c1ccco1`, the “hERG current change (%, negative = inhibition) at 10uM” value was -16.5%. As for `O=C(CSc1nc2ccccc2c(=O)n1CCC(=O)N1CCN(c2ccccc2)CC1)NCC1CCCO1` (stereo not drawn), the “hERG current change (%, negative = inhibition) at 10uM” value is reported as -45.6%. In the case of `CCN(CC(=O)Nc1cc(Cl)ccc1C)C(=O)CCOc1ccccc1C`, the “hERG current change (%, negative = inhibition) at 10uM” value stood at 18.4%. Take `COC(=O)c1coc(-c2ccc(OC)cc2)c1C(=O)OC`: the “hERG current change (%, negative = inhibition) at 10uM” value is 13.8%. Take `COc1ccccc1C(=O)Nc1ccccc1N1CCN(S(C)(=O)=O)CC1`: the “hERG current change (%, negative = inhibition) at 10uM” value is recorded as -62%. Take `O=C(O)C(=O)O.O=C(c1ccccc1)c1ccc(OCC(O)CNCc2ccc(F)cc2)cc1` (stereo not drawn): the “hERG current change (%, negative = inhibition) at 10uM” value is -68.2%. As for `CCCCCc1ccc(OCCCC[n+]2cccc(C)c2)c(CCCCC)c1.[Cl-]`, the “hERG current change (%, negative = inhibition) at 10uM” value was -71.1%. For `Cc1nnc(-c2cccc(C(F)(F)F)c2)nc1N1CCOCC1`, the “hERG current change (%, negative = inhibition) at 10uM” value was -74.1%. Next, `CCN(CC)CCN(Cc1cc2ccc(C)c(C)c2[nH]c1=O)C(=S)NCc1ccco1`: -51.4%. On to `CC(C)N(CCCNC(=O)c1ccc(CS(=O)(=O)c2c(Cl)cccc2Cl)o1)Cc1ccccc1`, for which the “hERG current change (%, negative = inhibition) at 10uM” value is given as -67.7%. For `CN(C)S(=O)(=O)c1cc(NC(=O)CN2CCOCC2)ccc1Cl`, the “hERG current change (%, negative = inhibition) at 10uM” value was 17.7%.

For the molecule `CCOc1ccc(NC(=O)CSc2ccc3nnc(-c4cccnc4)n3n2)cc1`, the “hERG current change (%, negative = inhibition) at 10uM” value is reported as -54.7%. In the case of `Cc1ccc(Cn2nnnc2CN2CCC(O)(c3ccccc3F)CC2)cc1`, the “hERG current change (%, negative = inhibition) at 10uM” value is on record as -21.5%.

With `CCS(=O)(=O)N1CCN(Cc2ccncc2)CC1.O=C(O)C(=O)O`, the “hERG current change (%, negative = inhibition) at 10uM” value stood at 13.2%. For the molecule `CCC(C(=O)c1ccc(O)cc1)c1ccccc1` (stereo not drawn), the “hERG current change (%, negative = inhibition) at 10uM” value is on record as -5.56%. As for `COc1ccc(S(=O)(=O)N2CCN(Cc3cc(OC)c(O)c(OC)c3)CC2)cc1.O=C(O)C(=O)O`, the “hERG current change (%, negative = inhibition) at 10uM” value is reported as 4.57%.

Consider `O=C(N/N=C/c1ccc(F)cc1)c1cccc(NC(=O)c2ccc(F)cc2)c1`, for which the “hERG current change (%, negative = inhibition) at 10uM” value is -4.54%. On to `COCCCn1c(SCC(=O)NCc2ccccc2)nc2ccccc2c1=O`, for which the “hERG current change (%, negative = inhibition) at 10uM” value came to -48.6%.

In the case of `COc1ccc(C(=O)NC(C)CCc2ccccc2)c(OC)c1` (stereo not drawn), the “hERG current change (%, negative = inhibition) at 10uM” value is -26.3%. `O=C(NCC(=O)N(CC1CCCO1)C1(C(=O)NC2CCCC2)CCCCC1)c1ccccc1` (stereo not drawn): the “hERG current change (%, negative = inhibition) at 10uM” value is reported as 3.96%.

With `CN(C)CCNc1nc(S(=O)(=O)c2ccccc2)c(Cl)s1`, the “hERG current change (%, negative = inhibition) at 10uM” value was -56.2%. `COc1ccc(Cl)cc1NC(=S)N(Cc1cccnc1)Cc1ccco1`: the “hERG current change (%, negative = inhibition) at 10uM” value is listed as -73.8%. For `COc1cc(CN2CC3CC(C2)c2cccc(=O)n2C3)cc(OC)c1OC` (stereo not drawn), the “hERG current change (%, negative = inhibition) at 10uM” value was -6.41%.

Turning to `Fc1ccc2[nH]c3c(NCc4ccccc4)ncnc3c2c1`, the “hERG current change (%, negative = inhibition) at 10uM” value came out at 10.5%. With `Fc1ccc(-c2nc3ccccn3c2NCc2ccc3c(c2)OCO3)cc1`, the “hERG current change (%, negative = inhibition) at 10uM” value is listed as -24.3%. For `COc1ccc(Cl)cc1C(=O)Nc1ccccc1N1CCN(C)CC1` the value was -79.3%. For `COc1cccc(-n2c(SCC(N)=O)nc3c([nH]c4ccccc43)c2=O)c1`, the “hERG current change (%, negative = inhibition) at 10uM” value came to -0.054%.

As for `O=S(=O)(c1ccccc1)N1CCN(c2cc(-c3ccccc3)nc3ncnn23)CC1`, the “hERG current change (%, negative = inhibition) at 10uM” value worked out at -11.8%. For `O=C(NCc1ccccc1)/C(=C/c1cccc([N+](=O)[O-])c1)NC(=O)c1ccco1`, the “hERG current change (%, negative = inhibition) at 10uM” value is on record as -61.2%. In the case of `O=C(O)C(=O)O.Oc1ccccc1NCC(O)Cn1ccc2ccccc21` (stereo not drawn), the “hERG current change (%, negative = inhibition) at 10uM” value was 13.4%. On to `O=S(=O)(c1ccc(Br)cc1)c1nc(-c2ccccc2)oc1N1CCOCC1`, for which the “hERG current change (%, negative = inhibition) at 10uM” value is -30.7%. As to `CCc1ccc(-c2nc(SCC(=O)NC3CCS(=O)(=O)C3)n[nH]2)cc1` (stereo not drawn), the “hERG current change (%, negative = inhibition) at 10uM” value is 4.84%. For the molecule `CCn1ccnc1CN(C)C(=O)CCc1nnc(CCC2CCCCC2)o1`, the “hERG current change (%, negative = inhibition) at 10uM” value was -27.7%. Turning to `CN(CC(O)CN)CC(O)CN1CCCCC1.Cl` (stereo not drawn), the “hERG current change (%, negative = inhibition) at 10uM” value was 4.64%.

For the molecule `O=C(c1ccco1)N1CCN(c2c([N+](=O)[O-])nn(-c3cccc(Cl)c3)[n+]2[O-])CC1`, the “hERG current change (%, negative = inhibition) at 10uM” value is -38.1%. With `Cc1nnc(SCC(=O)NC2CCCc3ccccc32)n1-c1ccccc1` (stereo not drawn), the “hERG current change (%, negative = inhibition) at 10uM” value is reported as -0.602%. Consider `CC(=C1C(=O)c2ccccc2C1=O)N1CCN(c2ccccn2)CC1`, for which the “hERG current change (%, negative = inhibition) at 10uM” value is -28.3%. Consider `Cc1ccc(SCCSc2ncccn2)cc1`, for which the “hERG current change (%, negative = inhibition) at 10uM” value is recorded as -2.38%.

Consider `COc1ccc(-c2ccc(N(C)C)cc2)cc1[C@H]1[C@H]2C=CC[C@@H](C)[C@@H]2C(=O)N1Cc1ccccc1`, for which the “hERG current change (%, negative = inhibition) at 10uM” value is 10.1%. Next, `COC(=O)CSc1nc(N)c(C#N)c(C(C)C)c1C#N`: -8.45%; `Cn1c(=O)c2c(nc(SCc3cccnc3)n2Cc2ccccc2)n(C)c1=O`: -17.6%. Turning to `COc1cccc(C(=O)Nc2ccc3nc(N4CCOCC4)cc(C)c3c2)c1`, the “hERG current change (%, negative = inhibition) at 10uM” value is on record as -55%. `CC(=O)c1ccc(N2CCN(C(=O)Nc3ccc(C(C)C)cc3)CC2)cc1`: the “hERG current change (%, negative = inhibition) at 10uM” value is -63.7%. For the molecule `O=C(Nc1c(-c2ccccc2)nc2ncccn12)c1cc2ccccc2oc1=O`, the “hERG current change (%, negative = inhibition) at 10uM” value was determined as -12.2%. For the molecule `Cc1ccc(NC(=O)C(=S)NCc2ccco2)cc1`, the “hERG current change (%, negative = inhibition) at 10uM” value was 7.1%.
